The results in this text go back to PubChem BioAssay (NCATS).

Values joined by “and” are separate entries in the source; they are usually repeats but may differ in a detail not shown here. Equal entries are not always repeated. Results filed as inconclusive are left out. Active and inactive are the calls of the source. Unless noted, calls follow the shape of the dose curve; as a rule, active = well fitted curve in the direction sought with a large enough effect; inconclusive = small, poorly fitted or top-dose-only effect, or another doubt; inactive = no such curve, though single readings can be large; an effect the other way counts as inactive or inconclusive.

A short description of assay [1]: qHTS Assay for Lipid Storage Modulators (AID 1519; calls by dose curve; as to activity change, negative = inhibition: % is scaled to controls: 0 for no effect and ±100 for the full control effect). To be noted: Drosophila S3 cells, BODIPY lipid droplet/cell ratio, laser cytometry, cells loaded with oleic acid; for activity change, negative = inhibition: at 57.5 µM (top of the series). A digest of the protocol:
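Cells seeded at 5,000 per well were treated with compounds over a concentration series and loaded with oleic acid (400 uM, as added). Lipid droplet fluorescence (488 nm excitation, 500-530 nm channel) was read by laser-scanning cytometry and normalized to 20 uM Triacsin C.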
A general note: Quantitative high-throughput screening tests each substance at several concentrations.

Assay [2] can be described thus: Counterscreen for APE1 Inhibitors: Fluorescent Dye Displacement Validation Assay (AID 1707).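 Also: plate controls were ThO with dsDNA and no compound for no effect and ThO without dsDNA for full effect.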 Summed up: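 ThO 250 nM + dsDNA 50 nM (THF abasic site, 5'-TAMRA), Tris-HCl pH7.5/50mM NaCl/2 mM MgCl2/0.01% Tween-20; compounds pin-transferred; ex 480/em 540 nm endpoint. Neutral = no compound; no-DNA ThO wells = negative control.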
On the technique in general: Counterscreens check selectivity or assay interference.

Assay [3] deals with Endonuclease 4 (Escherichia coli (strain K12)) (UniProt P0A6C1). Nature of the assay: Counterscreen for APE1 Inhibitors: qHTS Validation Assay for Inhibitors of Endonuclease IV (AID 1708). Also: potency is read from the fitted curve at half-maximal effect. As to activity change, negative = inhibition: % is scaled to controls: 0 for no effect and ±100 for the full control effect. A digest of the protocol:
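Concentration-response counterscreen run identically to the APE1 assay: 15 min room-temperature preincubation of 2 nM enzyme with compound, reaction started with 50 nM quenched abasic DNA, progress taken from kinetic fluorescence.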

The nature of assay [4]: qHTS for differential inhibitors of proliferation of Plasmodium falciparum line 7G8 (AID 1815).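 Also: parasite growth measured after three days of incubation.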 Also: potency is read from the fitted curve at half-maximal effect.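 As to activity change, negative = inhibition: plate controls were vehicle wells for no effect and reference inhibitor wells for full effect.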
The nature of assay [5]: qHTS for differential inhibitors of proliferation of Plasmodium falciparum line GB4 (AID 1816).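 Also: parasite growth measured after 72 h incubation.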 Also: potency is read from the fitted curve at half-maximal effect.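 As to activity change, negative = inhibition: 0% = vehicle DMSO and -100% = reference inhibitor.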 The settings on record: Potency: Plasmodium falciparum GB4 proliferation inhibition.
Assay [6] in a line: qHTS for differential inhibitors of proliferation of Plasmodium falciparum line 3D7 (AID 1876). Also: potency is read from the fitted curve at half-maximal effect.
The nature of assay [7]: qHTS for differential inhibitors of proliferation of Plasmodium falciparum line D10 (AID 1877).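 Also: parasites grown with compound for 72 h before DNA staining.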 Also: potency is read from the fitted curve at half-maximal effect.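 As to activity change, negative = inhibition: plate controls were vehicle wells for no effect and reference inhibitor wells for full effect.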
For assay [8], the target named is DNA repair nuclease/redox regulator APEX1 (Homo sapiens) (UniProt P27695). The assay can be described thus: qHTS Validation Assay for Inhibitors of the Human Apurinic/apyrimidinic Endonuclease 1 (APE1) (AID 1705; also: potency is read from the fitted curve at half-maximal effect;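 as to activity change, negative = inhibition: TAMRA fluorescence gain over two minutes as APE1 cuts a quenched THF abasic duplex; % is scaled to controls: 0 for no effect and ±100 for the full control effect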). A digest of the protocol:
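Human APE1 was preincubated with compound for 15 min at room temperature, then 50 nM (final) THF-abasic double-stranded DNA substrate bearing 5'-TAMRA and 3'-BHQ-2 was added. Incision-driven fluorescence rise (ex 525/em 598 nm) was read kinetically.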

The target in assay [9] is Alpha-galactosidase A (Homo sapiens) (UniProt P06280). The assay can be described thus: Counterscreen for Glucocerebrosidase Inhibitors: qHTS Assay for Human alpha-Galactosidase at pH 4.5 (AID 992). Also: 0% is about no effect. Summed up: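 Read-out is 4-methylumbelliferone fluorescence (365 nm excitation, 440 nm emission) after a pH 10 NaOH/glycine stop. Reactions held 2 nM enzyme and 80 uM substrate at pH 4.5 for 20 min at room temperature.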

Assay [10] addresses alpha-glucosidase (Oryza sativa, rice) (UniProt Q653V4). The assay can be described thus: Counterscreen for Glucocerebrosidase Inhibitors: qHTS Assay for Rice alpha-Glucosidase at pH 5.0 (AID 997).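 Also: 0% = full activity with enzyme and -100% = basal without enzyme.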 Summed up:
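Rice alpha-glucosidase (4 nM final) with 400 uM 4-methylumbelliferyl-alpha-D-glucopyranoside in citrate buffer pH 5.0, 20 min at room temperature, stopped at pH 10; fluorescence 365/440 nm, compounds 0.7 nM–77 uM, AC50 from Hill fits.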

Setting [11] is: measured here: cell count channel max response.
Where [12] appears, read: measured here: lipid channel max response.

Sequence of Alpha-galactosidase A (Homo sapiens) (P06280 whole entry, looked up): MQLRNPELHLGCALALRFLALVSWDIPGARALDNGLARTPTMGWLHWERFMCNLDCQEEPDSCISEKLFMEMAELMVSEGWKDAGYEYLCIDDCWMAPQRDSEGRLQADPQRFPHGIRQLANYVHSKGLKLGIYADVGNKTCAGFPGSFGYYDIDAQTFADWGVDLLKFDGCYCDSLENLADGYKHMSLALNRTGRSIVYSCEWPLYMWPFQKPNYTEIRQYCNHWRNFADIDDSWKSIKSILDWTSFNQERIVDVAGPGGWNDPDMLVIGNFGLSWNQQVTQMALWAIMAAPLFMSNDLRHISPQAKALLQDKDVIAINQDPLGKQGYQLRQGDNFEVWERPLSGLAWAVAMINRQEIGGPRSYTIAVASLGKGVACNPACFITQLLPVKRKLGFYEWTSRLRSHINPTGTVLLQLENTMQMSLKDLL
Sequence of DNA repair nuclease/redox regulator APEX1 (Homo sapiens) (P27695 whole entry, looked up): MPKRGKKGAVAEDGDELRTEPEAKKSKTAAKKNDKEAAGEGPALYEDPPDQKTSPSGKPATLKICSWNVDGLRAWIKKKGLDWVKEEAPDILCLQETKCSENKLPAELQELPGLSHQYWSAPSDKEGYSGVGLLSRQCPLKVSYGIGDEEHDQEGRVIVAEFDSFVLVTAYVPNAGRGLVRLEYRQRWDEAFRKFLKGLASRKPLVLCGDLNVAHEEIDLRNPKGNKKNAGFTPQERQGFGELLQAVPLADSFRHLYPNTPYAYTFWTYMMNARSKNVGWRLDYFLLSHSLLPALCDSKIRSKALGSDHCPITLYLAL

Turning to `Nc1ncnc2c1ncn2C1CCCO1` (stereo not drawn), in assay [1], the activity change, negative = inhibition is -1.26% (inactive). Besides, the max response stood at 24.9% in assay [1] (setting [11]) and 22.8% in assay [1] (setting [12]). Also, the Potency result in assay [2], in assay [3], in assay [4], in assay [5], in assay [6] and in [7] was “inactive” in each case.

As to `CC(=O)[C@H]1CCC2C3CC=C4C[C@@H](OS(=O)(=O)O)CC[C@]4(C)C3CC[C@@]21C` (stereo partly drawn), the Potency result in [8], in assay [2], in assay [3], in [4], in assay [5] and in assay [6] was “inactive” each time. In [7], the Potency entry is “inactive”.

As for `NC(=O)CC[C@H](N)C(=O)O`, the Potency result in [8], in assay [2], in assay [3], in [4], in assay [5] and in assay [6] was “inactive” in each case. The Potency entry in assay [7] is “inactive”.

On to `O=C(O)C1CCNCC1`, for which the molecule was called inactive in assay [9] and in [10]. In addition, the activity change, negative = inhibition in [1] is -0.0209% (inactive). Also, the figures for the max response in assay [1] (setting [11]) and in assay [1] (setting [12]) were 11.3% and 10%, respectively. In addition, the Potency result in assay [8] and in assay [2] was “inactive” in each case.

As to `CC[C@@H]1Cc2cc(O)ccc2C2=C1c1ccc(O)cc1C[C@H]2CC`, the molecule was classed as inactive in assay [9] and in assay [10]. Moreover, the activity change, negative = inhibition in assay [1] was -3.04% (inactive). Moreover, the figures for the max response in [1] (setting [11]) and in [1] (setting [12]) were -26.2% and -25.3%, respectively. Besides, the Potency result in [8] and in assay [3] was “inactive” throughout. The Potency is 5.62 µM (active) in [4], 4.47 µM (active) in assay [5], 11.2 µM (active) in assay [6] and 11.2 µM (active) in assay [7].

Turning to `O=C(O)C1=CC(=C(c2ccc(O)c(C(=O)O)c2)c2ccc(O)c(C(=O)O)c2)C=CC1=O`, the outcome in assay [9] and in assay [10] was inactive. Also, the activity change, negative = inhibition in assay [1] is 3.23% (inactive) and 0.986% (inactive). Further, the max response in assay [1] (setting [11]) is 16.1% and 56.8%; in [1] (setting [12]), 22% and 58.3%. The Potency result in [2] is “inactive”. Moreover, in assay [3], the Potency was 0.708 µM (active).

As to `COc1ccc(CCN(C)CCc2ccc(OC)c(OC)c2)cc1OC`, the result in assay [9] and in assay [10] was inactive. In [1], the activity change, negative = inhibition is -1.77% (inactive) and -1.64% (inactive). Also, the max response in assay [1] (setting [11]) was 7.2% and 26.8%; in [1] (setting [12]), 4.66% and 25.1%. Besides, the Potency result in [8], in [2] and in assay [7] was “inactive” in each case.

For `CC(N)(Cc1ccc(O)cc1)C(=O)O` (stereo not drawn), the Potency entry in assay [8], in assay [2], in assay [3], in assay [4], in assay [5] and in [6] was “inactive” in each case. Moreover, in assay [7], the Potency entry was “inactive”.

`NC(N)=N[C@@H](CCC(=O)O)C(=O)O`: the Potency result in assay [8], in assay [2], in assay [3], in [4], in assay [5] and in assay [6] was “inactive” each time. The Potency entry in [7] is “inactive”.

Regarding `CCCCC[C@H](CC(=O)NO)C(=O)N[C@H](C(=O)N1CCC[C@H]1CO)C(C)C`, the Potency entry in assay [8], in assay [2] and in [3] was “inactive” in each case. In addition, the Potency in assay [4] was 2.24 µM (active); in [5], 2 µM (active); in assay [6] it was 1.78 µM (active); in assay [7], 1.58 µM (active).

On to `CCCCOC(=O)NS(=O)(=O)c1sc(CC(C)C)cc1-c1ccc(Cn2c(CC)nc3c(C)cc(C)nc32)cc1`, for which the call in [9] and in [10] was inactive. Besides, the activity change, negative = inhibition in [1] was -0.147% (inactive). The max response in assay [1] (setting [11]) is 28.5%; in [1] (setting [12]) it was 27.6%. Further, the Potency result in [2] is “inactive”. In addition, the Potency in assay [4] is 7.08 µM (active); in assay [5] it was 8.91 µM (active); in assay [6], 11.2 µM (active); in [7], 11.2 µM (active).

For `CCC1(O)CC2CN(CCc3c([nH]c4ccccc34)[C@@](C(=O)OC)(c3cc4c(cc3OC)N(C=O)C3[C@]45CCN4CC=C[C@@](CC)([C@@H](OC(C)=O)[C@]3(O)C(=O)OC)[C@H]45)C2)C1` (stereo partly drawn), the activity change, negative = inhibition in assay [1] is 2.35% (inactive). Besides, the max response is -1.21% in [1] (setting [11]) and 2.17% in assay [1] (setting [12]). Besides, the Potency result in assay [8] and in assay [2] was “inactive” throughout. In addition, the Potency was 0.794 µM (active) in assay [4], 0.0631 µM (active) in assay [6] and 0.224 µM (active) in [7].

In the case of `CC(/C=C/c1cccc(Oc2ccc(F)cc2)c1)N(O)C(N)=O` (stereo not drawn), the Potency result in assay [8], in assay [2] and in assay [3] was “inactive” in each case.

For the molecule `CC(=O)O[C@H]1CC2(C)[C@@H](C[C@@H](O)[C@H]3[C@@]4(C)CC[C@@H](O)[C@@H](C)[C@@H]4CC[C@@]32C)C1=C(CCC=C(C)C)C(=O)O` (stereo partly drawn), the results for the Potency in [8] and in [4] were 39.8 µM (active) and 8.91 µM (active), respectively. In addition, the Potency entry in assay [2] and in assay [3] was “inactive” each time.

For `c1ccc(C2CN3CCSC3=N2)cc1` (stereo not drawn), the activity change, negative = inhibition in [1] was 7.49% (inactive). In addition, the max response was determined as 0.909% in assay [1] (setting [11]) and 10.3% in assay [1] (setting [12]). In addition, the Potency entry in assay [8], in [2], in assay [4], in assay [6] and in assay [7] was “inactive” in each case.

On to `NCC(O)C1CCCCCCC1` (stereo not drawn), for which the Potency entry in assay [8], in assay [2], in [3], in assay [6] and in [7] was “inactive” throughout. The Potency is 12.6 µM (active) in [4] and 5.62 µM (active) in assay [5].

Take `COc1ccc2c(c1)c(CC(=O)O)c(C)n2C(=O)c1ccccc1`: the molecule was called inactive in [9] and in [10]. Also, the Potency result in assay [8], in [2], in assay [3], in assay [4], in [5] and in [6] was “inactive” each time. Moreover, in assay [7], the Potency result is “inactive”.

With `CC(C)(C)NCC(O)COc1cccc2[nH]c(=O)[nH]c12` (stereo not drawn), the Potency entry in assay [8], in assay [2], in assay [3], in assay [4], in assay [5] and in [6] was “inactive” each time. In assay [7], the Potency result was “inactive”.

For the molecule `Clc1nccc2c1ccc1ccccc12`, the call in assay [9] and in assay [10] was inactive. The activity change, negative = inhibition in assay [1] was -1.52% (inactive). For the same molecule, the max response is -15.2% in [1] (setting [11]) and -17.8% in assay [1] (setting [12]). For the same molecule, the Potency entry in assay [2], in [4], in assay [5], in assay [6] and in [7] was “inactive” throughout.

Regarding `C[C@@]1(C2CCCC2)Cc2cc(OCC(=O)O)c(Cl)c(Cl)c2C1=O`, the Potency result in [8], in assay [2], in assay [3], in assay [4], in assay [5] and in assay [6] was “inactive” in each case. For the same molecule, in assay [7], the Potency entry was “inactive”.

Regarding `CC(C)(CO)Cc1cc(C(C)(C)C)c(O)c(C(C)(C)C)c1`, the molecule was classed as inactive in assay [9] and in assay [10]. In addition, in [1], the activity change, negative = inhibition was -0.753% (inactive). In addition, the values for the max response in assay [1] (setting [11]) and in [1] (setting [12]) were -30.7% and -34%, respectively. The Potency result in assay [8] and in assay [2] was “inactive” in each case. Also, the Potency in assay [6] is 3.98 µM (active).

Take `COc1ccc2c(c1)CCC1C2CC[C@@]2(C)C1CC[C@@H]2NCCCCCCN1C(=O)C=CC1=O` (stereo partly drawn): the Potency result in assay [8], in [2], in [3], in assay [4], in assay [5] and in assay [6] was “inactive” each time. Also, in [7], the Potency entry is “inactive”.

Take `N#CC(=C(\N)Sc1ccccc1N)/C(C#N)=C(/N)Sc1ccccc1N`: the Potency entry in assay [8], in [2] and in assay [3] was “inactive” in each case. Also, the Potency is 2.51 µM (active) in assay [4], 4.47 µM (active) in [5], 3.98 µM (active) in assay [6] and 2 µM (active) in [7].

As for `O=C(O)C1CN(CCCP(=O)(O)O)CCN1` (stereo not drawn), the Potency result in assay [8], in assay [2], in [3], in assay [4], in [5] and in [6] was “inactive” in each case. For the same molecule, in [7], the Potency result is “inactive”.

Consider `Nc1ccc2c3c(cccc13)C(=O)NC2=O`, for which the molecule was called inactive in assay [9] and in assay [10]. In addition, in assay [1], the activity change, negative = inhibition was 0.251% (inactive). In addition, the max response is -11.6% in [1] (setting [11]) and -11.3% in assay [1] (setting [12]). The Potency entry in assay [3] and in assay [7] was “inactive” in each case.

Regarding `CCC1(O)CC2CN(CCc3c([nH]c4ccccc34)[C@@](C(=O)OC)(c3cc4c(cc3OC)N(C)C3[C@]45CCN4CC=C[C@@](CC)([C@@H](OC(C)=O)[C@]3(O)C(=O)OC)[C@H]45)C2)C1` (stereo partly drawn), the Potency entry in [8], in assay [2] and in [3] was “inactive” throughout. The Potency in assay [4] was 1.12 µM (active); in [5] it was 2.51 µM (active); in assay [6], 0.631 µM (active); in assay [7] it was 5.01 µM (active).
